DT40 TDP1 no CPT = qHTS for Inhibitors of human tyrosyl-DNA phosphodiesterase 1 (TDP1): qHTS in cells in absence of CPT; DT40 Tdp1-/- hTDP1 cells, no CPT, ATP luminescence, 48 h; Potency, µM (doses to about 46.2 µM), without a hit: at the highest dose activity change, negative = growth inhibition, hits mostly inhibitors; 15% of 420,000 active; AID 686978, 2013; note: nearly all actives have a fitted effect of over 55% in size
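Growth kinetics read by CellTiter-Glo luminescence after ≥48 hr at 37 °C. Cells: DT40 Tdp1-/- stably carrying human TDP1, 400 per well, compound exposure in the absence of CPT (DMSO vehicle).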
KB-3-1 cytotox = qHTS assay for MDR1-selective chemotherapeutics: Primary screen using the parental adenocarcinoma cell KB-3-1; KB-3-1 viability, CellTiter-Glo ATP luminescence, 72 h; Potency, µM (series often up to 46.1 µM), most hits filed as cytotoxic; 1.4% of 400,000 active; AID 1347075, 2019; note: nearly all actives have a fitted effect of over 60% in size
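Screening of KB-3-1 cells (DMEM, 10% FBS, phenol-red free) ran from lowest to highest compound concentration; after 72 h at 37 °C viability was read luminescently and curves fitted.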
DT40 TDP1 CPT = qHTS for Inhibitors of human tyrosyl-DNA phosphodiesterase 1 (TDP1): qHTS in cells in presence of CPT. AID 686979, 2013. Potency, µM (titrated, usually from 46.2 µM), inactives show at the top dose activity change, negative = growth inhibition, most hits filed as inhibitors. chicken DT40 Tdp1-/-;hTDP1 cells + 20 nM CPT, ATP luminescence, 48 h. 12% of 420,000 active; note: nearly all actives have a fitted effect of over 55% in size
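Chicken DT40 Tdp1-/- cells stably complemented with human TDP1 were seeded at 400 cells/well in medium containing 20 nM camptothecin, exposed to pin-transferred compounds, and grown at 37 °C for at least 48 hr. Viability was read as ATP luminescence.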
HT1080 IDH1KD tx = qHTS for induction of synthetic lethality in tumor cells producing 2HG: qHTS for the HT-1080-IDH1KD cell line; HT-1080 IDH1 knockdown viability, ATP luminescence, 48 h; Potency, µM (titrated, usually from 46.1 µM), inactives show at the top dose activity, negative = toxicity, most hits filed as cytotoxic; 2% of 360,000 active; AID 686971, 2013;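 note: 0% = DMSO wells and -100% = cell-free medium wells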
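HT-1080-IDH1KD cells (IDH1 knocked down), 750/well in RPMI with 5% FBS, treated with compound 48 h at 37 degrees C. Viability by CellTiter-Glo luminescence, normalised to DMSO and no-cell wells; concentration-response curves classed.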
KB-V1 MDR tox = qHTS assay for MDR1-selective chemotherapeutics: Primary screen using the drug-selected MDR subline cells KB-V1; KB-V1 MDR cells viability, CellTiter-Glo, 72 h; Potency, µM (top dose mostly 46.1 µM), usual class: cytotoxic; 3.4% of 400,000 active; AID 1347076, 2019; note: nearly all actives have a fitted effect of over 60% in size
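Drug-selected KB-V1 cells, grown in DMEM lacking phenol red with 10% FBS, receive compound titrations; after three days at 37 degrees C, surviving cell ATP is quantified by CellTiter-Glo luminescence and responses normalized and curve-fitted.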
HT1080-NT tox = qHTS for induction of synthetic lethality in tumor cells producing 2HG: qHTS for the HT-1080-NT fibrosarcoma cell line; HT-1080-NT fibrosarcoma viability, CellTiter-Glo ATP luminescence, 48 h; Potency, µM (top dose mostly 46.1 µM), without a hit: top-dose activity, negative = less viability, actives largely listed as cytotoxic; 1.6% of 360,000 active; AID 686970, 2013;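 note: NT is the 2HG producing partner of a matched IDH1 knockdown line; 0% = DMSO-treated cells and -100% = media-only wells without cells; nearly all actives have a fitted effect of over 55% in size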
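Luminescent CellTiter-Glo readout after 48 hours of compound exposure at 37 degrees C defined viability of HT-1080-NT cells. Activity was normalized to DMSO wells and cell-free media wells; concentration-response curves were fitted and assigned curve classes.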
The depositor's hits bear a star; i = inactive; ? = inconclusive; / = not tested or not shown. Most compounds without a hit are left out; they make up all but 19% or so of the library. Calls come from the whole dose curve; as a rule, active = well fitted curve in the direction sought with a large enough effect; inconclusive = small, poorly fitted or top-dose-only effect, or another doubt; inactive = no such curve, though single readings can be large; an effect the other way counts as inactive or inconclusive. Unless noted, % is set by controls: 0 for no effect and ±100 for the full control effect; potency is the fitted concentration of half-maximal effect.

SMILES | DT40 TDP1 no CPT | KB-3-1 cytotox | DT40 TDP1 CPT | HT1080 IDH1KD tx | KB-V1 MDR tox | HT1080-NT tox
O=C(NNC(=O)c1ccccc1Br)c1cnccn1 | ? | i | 18µM* | ? | ? | -17%
Cc1ccc(Nc2nc(-c3sc(N)nc3C)cs2)cc1 | ? | i | -76% | 0% | i | -4%
CCOc1cccc(NC(=O)C2CC(=O)N(C)C(=Nc3ccc(F)cc3)S2)c1 (configuration not stated) | ? | i | ? | / | i | /
CC(NC(=O)c1ccco1)C(c1cccs1)N1CCN(c2ccc(F)cc2)CC1 (configuration not stated) | 23µM* | i | 18µM* | ? | i | -11%
Cc1cccc(CN2CCC(C(=O)Nc3cccc(-c4cccc(F)c4)c3)CC2)n1 | 2.9µM* | i | 8.2µM* | ? | i | ?
COc1cccc(C(O)c2ncc(-c3ccc(Cl)cc3)[nH]2)c1 (configuration not stated) | ? | ? | ? | -9% | ? | ?
CCOc1ccc(CC(=O)NCCc2csc(-c3ccc(C)cc3)n2)cc1 | 21µM* | / | ? | / | / | /
CCOc1ccc(NC(=O)COc2ccccc2C(=O)NCc2ccccc2)cc1 | ? | i | -30% | -19% | i | -13%
COc1ccc(Cn2c(-c3ccccc3)nc3c(c(=O)c4ccccc4n3C)c2=O)cc1 | ? | i | ? | 9% | i | 5%
CCOc1ccc(C(=O)Nc2ncccc2Cl)cc1 | -11% | i | -5% | -6% | i | 2%
Cc1cccc(Nc2cc(C)nc3nc(Cc4ccc(Cl)cc4)nn23)c1 | ? | i | 21µM* | / | i | /
COc1ccccc1Oc1coc2cc(OC(=O)N3CCOCC3)ccc2c1=O | -8% | ? | ? | 4% | 23µM* | 3%
COc1ccc(-n2c(=O)c3c4c(sc3n(CC(=O)C(C)(C)C)c2=O)CCCC4)c(OC)c1 | ? | / | 15µM* | / | / | /
O=C(Nc1ccc(Oc2ccccc2)cc1)Nc1nnc(-c2ccncc2)s1 | / | ? | / | / | i | /
O=C(COc1ccccc1F)Nc1ccc2nc(SCC(=O)N3CCOCC3)sc2c1 | 12µM* | / | 18µM* | / | / | /
CCOC(=O)c1ccc(N2C(=O)c3n[nH]c(-c4cccs4)c3C2c2cccc(F)c2)cc1 (configuration not stated) | 18µM* | / | ? | / | / | /
CCCn1c(=O)c2sccc2n2c(CCCC(=O)NCCOC)nnc12 | 0% | / | -2% | / | / | /
O/N=C1/CC/C(=N\O)c2nn(-c3ccccc3)nc21 | 9.2µM* | i | 15µM* | -27% | i | -20%
CCC1=NN(C(=O)c2ccc(Br)cc2)C(O)(c2ccc(C)cc2)C1 (configuration not stated) | 5.2µM* | i | 5.2µM* | -15% | i | -18%
COc1cc(C(=O)N(Cc2cccc(Cl)c2)C2CCS(=O)(=O)C2)cc(OC)c1OC (configuration not stated) | -20% | i | -23% | 20% | i | 0%
COCCNC(=O)/C(C#N)=C/c1cc(Br)c(O)c(OC)c1 | -2% | i | 4% | 3% | i | 2%
COc1ccc(-c2noc(-c3ccc(N4CCC(C)CC4)c([N+](=O)[O-])c3)n2)cc1OC | -15% | i | -20% | / | ? | /
Nc1[nH]c(C(=O)c2ccccc2)c(-c2ccc(Cl)cc2Cl)c1C(=O)NCCc1c[nH]c2ccccc12 | ? | i | ? | ? | i | ?
COc1ccc(-c2oc(=O)c3cc(OC)c(OC)cc3c2/C=C/c2ccc(F)cc2)cc1 | ? | i | -8% | 16% | i | 12%
CCCCCCC[n+]1ccc(/C=C/c2c[nH]c3ccccc23)c2ccccc21 | 1.1µM* | 7.3µM* | 1µM* | / | ? | /
O=C(CN1C(=O)c2cccc3cccc1c23)N1CCc2ccccc2C1 | 12µM* | i | 21µM* | -23% | i | -12%
COc1ccccc1C(=O)N/N=C/c1ccc2c(c1)OCO2 | -15% | i | -2% | 15% | i | 18%
O=C(Nc1ccc(-n2nncc2-c2ccco2)cc1)c1ccc(F)cc1 | ? | i | ? | -16% | 16µM* | -10%
COc1ccc(C2c3cc4c(cc3OC(NNC(N)=O)C2C)OCO4)cc1 (configuration not stated) | ? | 6.5µM* | ? | 16µM* | 9.2µM* | ?
CN1OC[C@@H]2CN(Cc3ccccc3)[C@H](c3cccc(-c4ccccc4)c3)C[C@@H]21 | ? | i | ? | -13% | i | -17%

Screening data: PubChem, National Center for Advancing Translational Sciences (NCATS)
